Screens (PubChem)
Mcl-1 Bim block: inhibitors of Bim peptide binding to Mcl-1, primary screen, biochemical, bead-based flow cytometry, multiplex | Induced myeloid leukemia cell differentiation protein Mcl-1 (Homo sapiens), Q07820 | Bim peptide-Mcl-1 binding | 190,000 compounds, 0.1% hits | inhibition, % at 10 µM | AID 1009, 2008; in the data active = inhibition above about 40%
Target sequence (Q07820 whole entry, looked up): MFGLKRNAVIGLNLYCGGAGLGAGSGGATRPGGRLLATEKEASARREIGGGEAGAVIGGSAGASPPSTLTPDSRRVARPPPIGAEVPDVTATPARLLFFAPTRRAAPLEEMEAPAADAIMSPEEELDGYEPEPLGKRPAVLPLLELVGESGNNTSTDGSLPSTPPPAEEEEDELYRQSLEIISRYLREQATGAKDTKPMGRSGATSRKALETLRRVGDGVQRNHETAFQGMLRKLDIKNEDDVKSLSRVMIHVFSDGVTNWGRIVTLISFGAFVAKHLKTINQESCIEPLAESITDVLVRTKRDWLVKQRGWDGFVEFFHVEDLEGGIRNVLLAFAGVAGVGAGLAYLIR
BCLXL inh: inhibitors of human Bcl-xL, primary screen, biochemical, fluorescence polarization, HTS. 320,000 compounds, 0.7% hits. GST-Bcl-xL / FITC-Bim BH3 peptide fluorescence polarization. AID 2129, 2009. inhibition, % at 10.9 µM;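 active = inhibition above the mean of all tested compounds plus 3 SD, cutoff set per campaign, cut at about 30% in these data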;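 note: inhibitors lower millipolarization by displacing the labeled peptide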
Target sequence (Q07817 whole entry, looked up): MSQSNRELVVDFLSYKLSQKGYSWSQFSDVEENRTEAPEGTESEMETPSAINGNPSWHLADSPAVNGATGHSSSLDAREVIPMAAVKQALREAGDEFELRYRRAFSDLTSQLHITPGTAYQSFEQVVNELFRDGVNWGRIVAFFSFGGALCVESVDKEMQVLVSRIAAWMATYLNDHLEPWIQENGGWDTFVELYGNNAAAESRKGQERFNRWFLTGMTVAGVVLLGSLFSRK
GLD-1 RNA inh: GLD-1/TGE RNA complex disruptors, primary screen, biochemical, fluorescence polarization; inhibition, % at 5.96 µM; purified GLD-1 + fluorescein TGE RNA; 320,000 compounds, 0.44% hits; AID 2280, 2010;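 active = percent inhibition above a per-plate cutoff, the plate mean of test compounds plus 3 SD, cut at about 30% in these data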
Mcl1 Noxa PPI: Mcl-1/Noxa binding inhibitors, primary screen, biochemical, TR-FRET, 1536-well | 220,000 compounds, 1.5% hits | inhibition, % at 21.7 µM | AID 1022, 2008 | Induced myeloid leukemia cell differentiation protein Mcl-1 (Homo sapiens), Q07820 | TR-FRET Mcl-1/Noxa peptide binding, 2 h;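 active = compounds that cut the protein-peptide binding signal by more than 50% relative to plate controls in a single-dose test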;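 note: His-tagged Mcl-1 with rhodamine Noxa BH3 peptide and terbium anti-His antibody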
Mcl1-Bid inh: Mcl-1/Bid binding inhibitors, primary screen, biochemical, TR-FRET, 1536-well; Induced myeloid leukemia cell differentiation protein Mcl-1 (Homo sapiens), Q07820; TR-FRET Mcl-1/Bid-Dy647 peptide binding; inhibition, % at 21.7 µM; 220,000 compounds, 0.97% hits;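 active = compounds that cut the binding signal by more than half at the single screening dose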;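 note: His-tagged Mcl-1 with europium anti-His antibody binding Bid BH3 peptide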
MCL1 BIM primary: inhibitors of MCL1 binding to BIM-BH3, primary screen, biochemical, fluorescence polarization; Induced myeloid leukemia cell differentiation protein Mcl-1 (Homo sapiens), Q07820; GST-MCL1 / FITC-Bim-BH3 fluorescence polarization; inhibition, % at 10.9 µM; 320,000 compounds, 0.68% hits;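 active = inhibition above the mean inhibition of all tested compounds plus 3 SD, set per campaign, cut at about 40% in these data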;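 note: higher means more loss of mP so more displacement of Bim peptide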
BCLXL inh confirm: Bcl-xL inhibitors blocking Bim BH3 binding, confirmation, counter-screen for MCL1 inhibitor project, biochemical, fluorescence polarization. shares compounds with MCL1 BIM primary. GST-Bcl-xL / FITC-Bim BH3 peptide FP binding. inhibition, % at 10.9 µM. 1,700 compounds, 54% hits;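 active = inhibition above a cutoff equal to the mean inhibition of all tested compounds plus 3 SD, cut at about 30% in these data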
MCL1 inh confirm: inhibitors of MCL1 binding to BIM-BH3, confirmation, biochemical, fluorescence polarization, triplicate; shares compounds with MCL1 BIM primary; inhibition, % at 10.9 µM; 1,700 compounds, 61% hits; GST-MCL1 / FITC-Bim-BH3 fluorescence polarization;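 active = inhibition above the average of all tested compounds plus 3 SD, cut at about 40% in these data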
A number is an active result; . = inactive; / = no result given; + = active, no number. A selection: hits, their analogues and other compounds. The true share with any hit is near 2.3%.

SMILES	Mcl-1 Bim block	BCLXL inh	GLD-1 RNA inh	Mcl1 Noxa PPI	Mcl1-Bid inh	MCL1 BIM primary	BCLXL inh confirm	MCL1 inh confirm
Cc1ccc(OCCOCCn2ccnc2)c(Br)c1	.	.	.	.	.	44	.	.
Nc1nn2cc(-c3ccc(Br)cc3)nc2c2ccccc12	/	.	.	.	.	.	/	/
Cc1ccsc1C1C=C(c2cccc(Br)c2)Nc2ncnn21 (stereo unspecified)	.	110	92	.	.	118	71	83
Cc1ccccc1-c1nc(Cc2ccccc2)no1	.	.	.	.	.	44	.	.
CCN(CC)CCN1C(=O)c2cccc3cc(N)cc(c23)C1=O	/	124	72	.	.	158	128	166
O=C(CSc1n[nH]c(=O)n1-c1ccccc1)N1CCOCC1	/	.	.	/	/	.	/	/
Cc1ccc(S(=O)(=O)Nc2ccc(NC(=O)Nc3cccc(C(F)(F)F)c3)cc2)cc1	.	.	.	.	.	.	/	/
COCCCNc1c2c3c(cccc3[nH]c1=O)C(=O)c1ccccc1-2	.	117	75	.	.	124	126	137
CCCN1CCN(C(=O)c2ccc(F)c(S(=O)(=O)N3CCOCC3)c2)CC1	/	.	.	/	/	.	/	/
CC(C)c1[nH]nc2c1C1(CCN(Cc3ccccc3)CC1)C(C#N)=C(N)O2	.	104	57	.	.	114	.	.
CC(C)C1OC2(C)OC(=N)C1(C#N)C(C#N)(C#N)C2c1ccccc1 (stereo unspecified)	.	80	79	.	.	103	32	48
Cc1cc(-c2ccco2)c(C#N)c2nc3ccccc3n12	.	85	.	/	/	128	127	173
O=c1c(O)cccc2cc(O)c(O)c(O)c12	/	86	.	104	92	109	85	103
CCOc1cc(/C=C(\CC(=O)O)c2nc3ccccc3s2)ccc1OC	.	.	.	.	.	.	/	/
CCOC(=O)C1CCN(C(=O)COC(=O)c2ccc([N+](=O)[O-])o2)CC1	/	.	.	/	/	.	/	/
COc1ccccc1CNC(=O)COc1cc2c(c3oc(=O)cc(C)c13)CCC(C)(C)O2	/	.	.	/	/	.	/	/
COCCN1C(=O)Cc2c1nc(N)c1c(N)nc(N3CCN(c4ccc(F)cc4)CC3)c(C#N)c21	.	.	.	61	.	42	.	.
CCc1c(C)sc2nc3c(C(=O)N4CCOCC4)cc(C(=O)c4cc(F)ccc4O)cn3c(=O)c12	.	.	.	.	.	.	/	/
CCOC(=O)N1CCN(C(=O)c2ccc3c(SCC(=O)O)c4c(nc3c2)CCCC4)CC1	.	.	.	.	.	.	/	/
COC(=O)c1ccccc1NC(=O)c1noc2c1CCC2	.	.	.	70.4	.	40.9	.	49.4
CCOC(=O)C1=C(C)NC(C)=C(C(=O)OCC)C1C(=O)OCC(=O)N1CCOCC1	/	/	.	/	/	/	/	/
CC1(C)Cc2c(sc(NC(=O)c3ccc(C(=O)c4ccccc4)cc3)c2C#N)C(C)(C)N1	/	.	.	/	/	.	/	/
Cc1ccc(C)c(C(=O)CCC(=O)OCn2nnc3ccccc3c2=O)c1	/	.	.	/	/	85	.	.
CCCOC(=O)C1=C(C)NC2=C(C(=O)C(C(=O)OC)C(C)C2)C1c1ccc(N(CC)CC)cc1 (stereo unspecified)	.	.	.	.	.	.	/	/
Oc1[nH]c2ccc(Br)cc2c1N=Nc1ccc(F)cc1	/	183	107	/	/	+	143	198
SMILES	Mcl-1 Bim block	BCLXL inh	GLD-1 RNA inh	Mcl1 Noxa PPI	Mcl1-Bid inh	MCL1 BIM primary	BCLXL inh confirm	MCL1 inh confirm
O=C(Cn1nnc(-c2ccccc2)n1)N/N=C/c1cccc([N+](=O)[O-])c1O	.	.	.	.	.	46	47	87
CC(=O)N/N=C/c1cc(C(C)C)cc(/C=N/NC(C)=O)c1O	.	93	143	.	.	100	92	101
Cc1cc(C(=O)N/N=C/c2ccco2)n[nH]1	.	.	.	.	.	.	/	/
O=C(C1CCN(CCCc2ccccc2)CC1)N(CCc1ccccc1)Cc1ccccc1	.	.	.	.	.	.	/	/
CC(=O)Nc1ccc(N/C=C2/CCCC2=O)cc1	/	.	.	.	.	80	.	.
Cc1ccc(CNC(=O)c2c(-c3ccccc3Cl)noc2C)cc1	/	.	.	/	/	.	/	/
CC1(NC(=O)CCc2nc3sc4c(c3c(=O)[nH]2)CCCC4)CCS(=O)(=O)C1 (stereo unspecified)	/	.	.	/	/	42	.	44
CCc1ccc2nc(NC(=O)c3ccc(N4C(=O)CCC4=O)cc3)sc2c1	/	.	.	.	.	.	/	/
O=C(NCCN1CCOCC1)c1cc([N+](=O)[O-])ccc1Cl	/	.	.	/	/	.	/	/
O=C(COc1cccc2ccccc12)N/N=C/c1ccccc1OCc1ccc(C(=O)O)cc1	.	.	.	.	.	49	.	.
Nc1nn2c(-c3ccccc3)cc(=O)[nH]c2c1N=Nc1ccc(O)cc1	.	.	.	.	80	64	38	74
COc1ccc(CNC(=O)c2ccc(NC(=O)C3=CSCCO3)cc2)cc1	/	.	.	/	/	.	/	/
O=C(c1ccc(S(=O)(=O)Nc2ccccc2Cl)cc1)N1CCOCC1	/	.	.	/	/	.	/	/
NC(=S)N/N=C/c1coc2cc(Br)ccc2c1=O	/	.	.	.	.	.	/	/
CCCCn1nc(C(=O)NCC(c2cccs2)N2CCOCC2)c2ccccc2c1=O (stereo unspecified)	/	.	.	/	/	.	/	/
Cc1cc(C)c[n+](-c2nc3ccccc3nc2[N-]S(=O)(=O)c2ccc(Br)s2)c1	.	62	.	.	.	47	63	92
Cc1c([N+](=O)[O-])nnn1-c1cc(Cl)cc(Cl)c1	.	.	.	.	.	.	/	/
O=C(c1ccccc1)c1ccc(O)cc1O	.	134	79	.	.	154	123	137
Cc1c(Cl)cccc1NC(=O)N1CCN(C(=O)c2ccco2)CC1	/	.	.	/	/	.	/	/
COc1ccc(/C=C2\SC(=S)N(CCC(=O)Nc3ccc(O)cc3)C2=O)cc1	/	.	.	/	/	.	/	/
